Screening data (PubChem)
Compounds with a hit are over-represented: about 3.5% of the library has one in this group of screens.
GPR151 activ – activators of human GPR151. Q8TDV0. PathHunter beta-arrestin GPR151 cells, luminescence. activation, % at 11.2 µM. actives 1% (n = 650,000). AID 1508602; in the data active means activation above about 4.9%
TEAD-YAP block – TEAD-YAP interaction inhibition; HEK-TIYL cells, TEAD-Gal4/YAP UAS-luciferase luminescence; actives 1.4% (n = 640,000); inhibition, % at 9.12 µM; in the data active means inhibition above about 32%
MITF inh – blocks human microphthalmia-associated transcription factor | O75030 | AlphaScreen MITF homodimerization, bead proximity signal | inhibition, % at 2.6 µM | actives 0.91% (n = 650,000); in the data active means inhibition above about 50%
FBW7 activator – activators of human E3 ligase FBW7; AlphaScreen FBW7–phospho-cyclin E peptide binding, activator screen; normalized activity (activation), % at 26.1 µM; actives 0.13% (n = 650,000); AID 1259310; in the data active means normalized activity above about 1.9%;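 further: purified mutant Fbw7 with reduced substrate affinity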
Target sequence (Q969H0 whole entry, looked up): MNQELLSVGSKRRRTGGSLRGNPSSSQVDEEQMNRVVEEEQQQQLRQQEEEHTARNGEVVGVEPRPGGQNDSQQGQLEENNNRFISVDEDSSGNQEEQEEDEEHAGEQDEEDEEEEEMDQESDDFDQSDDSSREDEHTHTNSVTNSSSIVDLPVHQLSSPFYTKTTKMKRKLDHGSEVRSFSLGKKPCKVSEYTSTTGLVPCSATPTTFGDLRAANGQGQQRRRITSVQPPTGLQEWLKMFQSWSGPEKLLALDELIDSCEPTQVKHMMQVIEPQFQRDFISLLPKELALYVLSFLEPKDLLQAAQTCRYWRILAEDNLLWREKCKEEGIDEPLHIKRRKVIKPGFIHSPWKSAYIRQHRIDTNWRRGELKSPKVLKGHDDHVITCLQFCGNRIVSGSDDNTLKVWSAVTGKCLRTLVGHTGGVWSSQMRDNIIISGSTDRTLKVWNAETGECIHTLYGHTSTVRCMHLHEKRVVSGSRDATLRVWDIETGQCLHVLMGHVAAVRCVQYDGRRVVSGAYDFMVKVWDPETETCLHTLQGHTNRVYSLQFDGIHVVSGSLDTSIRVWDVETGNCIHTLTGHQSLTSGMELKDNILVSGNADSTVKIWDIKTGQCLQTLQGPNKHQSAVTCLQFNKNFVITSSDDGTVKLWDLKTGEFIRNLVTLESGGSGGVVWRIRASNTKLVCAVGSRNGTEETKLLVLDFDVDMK
MITF confirm – human MITF inhibition, confirmation | inhibition, % at 2.6 µM | AlphaScreen MITF homodimerization, biotin/His-MITF beads | shares compounds with MITF inh | actives 16% (n = 4,700);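 active means inhibition above a cutoff derived from the DMSO control wells, cut at about 28% in these data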;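 further: inhibitors lower the bead chemiluminescence by keeping MITF from dimerizing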
AlphaScreen DR – AlphaScreen optical interference, dose response counter-screen. actives 6% (n = 480). AID 1259373. AlphaScreen optical interference counterscreen, cell-free. IC50, µM. shares compounds with MITF inh; call rule not given here
AS interf ctr – optically interferes with AlphaScreen signal; inhibition, % at 2.6 µM; LysRS AlphaScreen counterscreen, signal interference, triplicate; actives 7.6% (n = 4,700); shares compounds with MITF inh; AID 1259376;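 active means inhibition above a cutoff derived from the DMSO control wells, cut at about 30% in these data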
A number is an active result.

What do the screens show for `Cc1[nH]c(=O)[nH]c1C(=O)CCCCC(=O)OCC(=O)Nc1ccc(S(N)(=O)=O)cc1`?
GPR151 activ: inactive; TEAD-YAP block: inactive; MITF inh: 95.1; FBW7 activator: inactive; MITF confirm: 100.9; AS interf ctr: 75.1

What do the screens show for `COc1ccccc1-n1c(C)c(C)n2c3c(=O)n(CCC(C)C)c(=O)n(C)c3nc12`?
GPR151 activ: inactive; TEAD-YAP block: inactive; MITF inh: inactive; FBW7 activator: inactive

What do the screens show for `C[C@@H](OCc1ccccc1)[C@@H]1NC(=O)[C@H]2CN(C(=O)c3cc(F)c(F)cc3F)CCN2C1=O`?
GPR151 activ: inactive; TEAD-YAP block: inactive; MITF inh: inactive; FBW7 activator: inactive

Results for Brc1ccc(-c2nc(-c3ccccc3)c(-c3ccc(-c4ccccc4)cc3)[nH]2)cc1 ?
GPR151 activ: inactive; TEAD-YAP block: inactive; MITF inh: inactive; FBW7 activator: inactive

Results for O=C(CSC1=NC(=O)C(Cc2ccccc2)C(=O)N1)Nc1ccccc1 (stereo unspecified) ?
GPR151 activ: inactive; TEAD-YAP block: inactive; MITF inh: inactive; FBW7 activator: inactive

Results for CN1CCN(CC(=O)c2c(-c3ccccc3)n(C)c3ccccc23)CC1 ?
GPR151 activ: inactive; TEAD-YAP block: inactive; MITF inh: 57.4; FBW7 activator: inactive; MITF confirm: inactive; AS interf ctr: inactive

How did COc1ccc2c(c1)C1NC(=S)N(c3cccc(C)c3)C(C)(O2)C1C(=O)Nc1ccc(C)cc1C (stereo unspecified) do in these assays?
GPR151 activ: inactive; TEAD-YAP block: inactive; MITF inh: 56.6; FBW7 activator: inactive; MITF confirm: 30.8; AlphaScreen DR: inactive; AS interf ctr: inactive

How did Cc1ccc2nc(NC(=O)COc3ccc(Cl)cc3Cl)sc2c1 do in these assays?
GPR151 activ: inactive; TEAD-YAP block: inactive; MITF inh: inactive; FBW7 activator: inactive

Results for N#CC1=C(N)Oc2n[nH]c(-c3ccccn3)c2C1c1ccc([N+](=O)[O-])s1 (stereo unspecified) ?
GPR151 activ: inactive; TEAD-YAP block: inactive; MITF inh: 107; FBW7 activator: inactive; MITF confirm: 117; AS interf ctr: 100

What do the screens show for `Cc1nnc(N(CC2CCCO2)C(=O)c2ccno2)s1` (stereo unspecified)?
GPR151 activ: inactive; TEAD-YAP block: inactive; MITF inh: inactive; FBW7 activator: inactive

Results for O=C(N/N=C/c1ccc(O)cc1)c1cccc(O)c1 ?
GPR151 activ: inactive; TEAD-YAP block: inactive; MITF inh: inactive; FBW7 activator: inactive

How did O=C(NNC(=S)NC1CCCCC1)C(=O)NNC(=S)NC1CCCCC1 do in these assays?
GPR151 activ: inactive; TEAD-YAP block: inactive; MITF inh: 62; FBW7 activator: inactive; MITF confirm: inactive; AS interf ctr: inactive

What do the screens show for `O=C1C(=O)N(CC2CCCO2)C(c2ccc(Cl)cc2)/C1=C(/O)c1ccccc1` (stereo unspecified)?
GPR151 activ: inactive; TEAD-YAP block: inactive; MITF inh: inactive; FBW7 activator: inactive

Results for CC1Cc2ccccc2N1C(=O)CN1CCN(C)CC1 (stereo unspecified) ?
GPR151 activ: inactive; TEAD-YAP block: inactive; MITF inh: 77.4; FBW7 activator: inactive; MITF confirm: inactive; AS interf ctr: inactive

What do the screens show for `Cc1nn2c(nc(N3CCCCCC3)c3ccccc32)c1C=O`?
GPR151 activ: inactive; TEAD-YAP block: inactive; MITF inh: 62; FBW7 activator: inactive; MITF confirm: inactive; AS interf ctr: inactive

How did CN1CCN(CCOc2ccc(C=O)cc2)CC1 do in these assays?
GPR151 activ: inactive; TEAD-YAP block: inactive; MITF inh: 74; FBW7 activator: inactive; MITF confirm: inactive; AS interf ctr: inactive

What do the screens show for `CN(C)CCN(C)Cc1ccc(-c2ccccc2)cc1`?
GPR151 activ: inactive; TEAD-YAP block: inactive; MITF inh: 52; FBW7 activator: inactive; MITF confirm: inactive; AS interf ctr: inactive

What do the screens show for `COc1ccc(C(=O)N2CCN(Cc3cccnc3)CC2)cc1`?
GPR151 activ: inactive; TEAD-YAP block: inactive; MITF inh: 67; FBW7 activator: inactive; MITF confirm: inactive; AS interf ctr: inactive

How did COCCCNc1ccc([N+](=O)[O-])cc1C(=O)Nc1cccc(C)n1 do in these assays?
GPR151 activ: inactive; TEAD-YAP block: inactive; MITF inh: 52.1; FBW7 activator: inactive; MITF confirm: inactive; AS interf ctr: inactive

Results for O=C1N[C@@H](CSCc2ccccc2)C(=O)N2CCN(C(=O)NCc3ccccc3)C[C@H]12 ?
GPR151 activ: inactive; TEAD-YAP block: inactive; MITF inh: 80.3; FBW7 activator: inactive; MITF confirm: 73.3; AlphaScreen DR: inactive; AS interf ctr: inactive

What do the screens show for `CCOC(=O)C1=C(O)/C(=C\c2ccc(F)cc2)N=C1C`?
GPR151 activ: inactive; TEAD-YAP block: inactive; MITF inh: inactive; FBW7 activator: inactive

Results for CCCCNCCOCCOc1ccc(Br)cc1C ?
GPR151 activ: inactive; TEAD-YAP block: inactive; MITF inh: 72; FBW7 activator: inactive; MITF confirm: inactive; AS interf ctr: inactive

What do the screens show for `COc1cccc(/C(N)=N/OC(=O)c2ccc(C)cc2C)c1`?
GPR151 activ: inactive; TEAD-YAP block: inactive; MITF inh: inactive; FBW7 activator: inactive

Results for COc1ccc2c(c1)SC(C)C(=O)N2Cc1ccc2c(c1)OCO2 (stereo unspecified) ?
GPR151 activ: inactive; TEAD-YAP block: inactive; MITF inh: inactive; FBW7 activator: inactive

Results for c1ccc(C2CCC(N3CCN(Cc4ccco4)CC3)CC2)cc1 (stereo unspecified) ?
GPR151 activ: inactive; TEAD-YAP block: inactive; MITF inh: 66.6; FBW7 activator: inactive; MITF confirm: inactive; AS interf ctr: inactive

How did Oc1c(CN2CCN(c3cccc(C(F)(F)F)c3)CC2)cc(COCc2ccccc2)c2cccnc12 do in these assays?
GPR151 activ: inactive; TEAD-YAP block: inactive; MITF inh: inactive; FBW7 activator: inactive

Results for COc1cc(OC)c(OC)cc1CN1CCN(CC2CC3C=CC2C3)CC1 (stereo unspecified) ?
GPR151 activ: inactive; TEAD-YAP block: inactive; MITF inh: 57; FBW7 activator: inactive; MITF confirm: inactive; AS interf ctr: inactive

Results for Cc1cc(C(F)(F)F)nc2sc([N+](=O)[O-])c(N)c12 ?
GPR151 activ: inactive; TEAD-YAP block: inactive; MITF inh: inactive; FBW7 activator: inactive

How did COC(=O)c1cn(NC(=O)c2cccnc2Cl)c(=O)c2ccccc12 do in these assays?
GPR151 activ: inactive; TEAD-YAP block: inactive; MITF inh: inactive; FBW7 activator: inactive

Results for O=C(Cn1ncc2ccccc21)N1CCC(Cc2ccccc2)CC1 ?
GPR151 activ: inactive; TEAD-YAP block: inactive; MITF inh: inactive; FBW7 activator: inactive

What do the screens show for `c1ccc(COc2ccc(OCCN3CCCC3)cc2)cc1`?
GPR151 activ: inactive; TEAD-YAP block: inactive; MITF inh: inactive; FBW7 activator: inactive

Results for CCN(CC)CCN(C)Cc1ccc(NC(C)=O)cc1 ?
GPR151 activ: inactive; TEAD-YAP block: inactive; MITF inh: 64; FBW7 activator: inactive; MITF confirm: inactive; AS interf ctr: inactive

What do the screens show for `CC(C)N(Cc1nc(-c2ccc(Cl)cc2)no1)C(=O)c1cccc([N+](=O)[O-])c1`?
GPR151 activ: inactive; TEAD-YAP block: inactive; MITF inh: inactive; FBW7 activator: inactive
